Experimental data reported in PubChem BioAssay AID1159580 (chemical genetic matrix, 2015).
Values joined by “and” are separate entries in the source; they are usually repeats but may differ in a detail not shown here. Identical values can stand only once. The whole screen tested about 5,500 compounds, of which about 2,000 (36%) were called active. Another 18% or so got no clear call; they are omitted. No stated cut-off is given here; in the data, active means normalized growth mostly below about 0.91 (no sharp cut-off); inconclusive means no clear call, values can overlap the other calls; inactive means mostly above about 0.92. The list shows a part of the results.

Experiment: chemical genetic growth profiling, strain panel (AID 1159580);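 further: tested at 20 µM; growth read once vehicle control cultures reached saturation at 30 °C; 1 = growth at the plate median or of vehicle wells; lower values mean less growth of the strain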
Details: S. cerevisiae deletion strains, growth OD

Measured: normalized growth

NCCCCN
inactive: locus YAL013W, strain DEP1, hits give low values 1.02 | locus YAL040C, strain CLN3, hits give low values 1.07 | locus YBR021W, strain FUR4, hits give low values 1.02 | locus YBR229C, strain ROT2, hits give low values 1 | locus YCL029C, strain bik1, hits give low values 0.99 | locus YCL061C, strain MRC1 (second series), hits give low values 0.999 | locus YDL035C, strain GPR1, hits give low values 1.04 | locus YDL074C, strain BRE1, hits give low values 1.01 | locus YDL101C, strain DUN1, hits give low values 1.01 | locus YDL185W, strain tfp1, hits give low values 1.02 | locus YDL192W, strain arf1, hits give low values 1.01 | locus YDR101C, strain arx1, hits give low values 0.971 | locus YDR150W, strain NUM1, hits give low values 1.01 | locus YDR162C, strain NBP2, hits give low values 1.04 | locus YDR318W, strain mcm21, hits give low values 1.01 | locus YDR363W, strain ESC2, hits give low values 1.03 | locus YDR388W, hits give low values 1.01 | locus YDR502C, strain sam2, hits give low values 0.994 | locus YEL061C, strain CIN8, hits give low values 1.01 | locus YER002W, strain NOP16, hits give low values 1 | locus YER110C, hits give low values 1.01 | locus YER155C, strain BEM2, hits give low values 1.01 | locus YER167W, strain BCK2, hits give low values 1.02 | locus YGL078C, strain dbp3, hits give low values 0.995 | locus YGL086W, strain mad1, hits give low values 0.985 | locus YGL248W, strain PDE1, hits give low values 1 | locus YGR078C, strain PAC10, hits give low values 0.999 | locus YGR135W, strain pre9, hits give low values 1.06 | locus YGR229C, strain SMI1, hits give low values 1.02 and 1.01 | locus YGR252W, strain gcn5, hits give low values 1.04 | locus YHR030C, strain SLT2, hits give low values 1 and 0.949 | locus YHR079C, strain IRE1 (second series), hits give low values 1 | locus YHR079C, strain IRE1, hits give low values 0.969 | locus YHR094C, strain hxt1, hits give low values 1.01 | locus YHR129C, strain ARP1, hits give low values 1.01 | locus YHR200W, strain rpn10, hits give low values 1 | locus YIL066C, strain RNR3, hits give low values 1.01 | locus YIL073C, strain SPO22, hits give low values 1.11 | locus YIL125W, strain kgd1, hits give low values 0.997 | locus YIR030C, strain dcg1, hits give low values 0.999 | locus YJL095W, strain BCK1, hits give low values 1.01 and 0.994 | locus YJL134W, strain LCB3, hits give low values 1.01 | locus YJL168C, strain set2, hits give low values 1.01 | locus YJL187C, strain SWE1 (second series), hits give low values 1.01 | locus YJR043C, strain POL32, hits give low values 1 | locus YJR066W, strain TOR1, hits give low values 0.93 | locus YJR075W, strain HOC1, hits give low values 1.01 | locus YKL009W, strain mrt4, hits give low values 0.99 | locus YKL068W, hits give low values 0.999 | locus YKL085W, strain MDH1 (second series), hits give low values 1 | locus YKL085W, strain MDH1, hits give low values 1 | locus YKL190W, strain CNB1, hits give low values 0.999 | locus YKR001C, strain vps1, hits give low values 1 | locus YLR039C, strain RIC1, hits give low values 1.05 | locus YLR058C, strain SHM2, hits give low values 1.01 | locus YLR102C, strain apc9, hits give low values 1 | locus YLR113W, strain HOG1, hits give low values 1.01 | locus YLR262C, strain YPT6, hits give low values 1.06 | locus YLR268W, strain sec22, hits give low values 0.996 | locus YLR330W, strain CHS5, hits give low values 1.01 | locus YLR342W, strain FKS1 (second series), hits give low values 1.07 | locus YLR371W, strain rom2, hits give low values 1 | locus YLR418C, strain cdc73, hits give low values 1.03 | locus YML016C, strain PPZ1, hits give low values 1 | locus YML032C, strain rad52, hits give low values 0.992 | locus YML124C, strain tub3, hits give low values 1 | locus YMR078C, strain ctf18, hits give low values 1 | locus YMR223W, strain ubp8, hits give low values 1.05 | locus YMR307W, strain GAS1, hits give low values 1.07 and 1.01 | locus YNL067W, strain RPL9B, hits give low values 1 | locus YNL128W, strain TEP1, hits give low values 1.01 | locus YNL153C, strain GIM3, hits give low values 1 | locus YNL175C, strain NOP13, hits give low values 1 | locus YNL183C, strain NPR1, hits give low values 0.961 | locus YNL197C, strain WHI3, hits give low values 1 | locus YNL224C, strain SQS1, hits give low values 1 | locus YNL233W, strain BNI4, hits give low values 1.01 | locus YNL250W, strain rad50, hits give low values 1.03 | locus YNL271C, strain bni1, hits give low values 1.01 | locus YNL298W, strain CLA4, hits give low values 1.01 | locus YNL307C, strain MCK1, hits give low values 1.02 | locus YNR052C, strain pop2, hits give low values 1 | locus YOL012C, strain htz1 0.897 | locus YOL147C, strain pex11, hits give low values 1.01 | locus YOR061W, strain CKA2, hits give low values 1 | locus YOR069W, strain VPS5, hits give low values 1.01 | locus YOR083W, strain WHI5 (second series), hits give low values 1.01 | locus YOR136W, strain idh2, hits give low values 0.992 | locus YOR144C, strain elg1, hits give low values 1 | locus YOR184W, strain ser1, hits give low values 1 | locus YOR231W, strain MKK1, hits give low values 0.957 | locus YOR316C, strain cot1, hits give low values 1 | locus YPL055C, strain LGE1, hits give low values 0.99 | locus YPL241C, strain CIN2, hits give low values 1.01 | locus YPL256C, strain CLN2, hits give low values 0.958 | locus YPR119W, strain clb2, hits give low values 0.994 | locus YPR141C, strain kar3, hits give low values 1 | locus YPR163C, strain tif3, hits give low values 1.01 | locus YPR167C, strain met16, hits give low values 1 | strain wtn01, hits give low values 0.995
